# In the library only some 3.9% were active in any assay of this set; here they are far more common.
# 3CLpro inhibitor = SARS-CoV 3CLpro protease inhibition. inhibition, % at 6 µM. 0.14% of 290,000 active. recombinant SARS-CoV 3CLpro, quenched FRET peptide cleavage; in the data active means inhibition above about 12%
# FBA Mtb inh = Mtb fructose-bisphosphate aldolase inhibition; purified M. tuberculosis FBA, fluorescence read-out; P9WQA3; 2.3% of 360,000 active; AID 588726; inhibition, % at 1 µM; in the data active means inhibition above about 27%;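 further: 0% = vehicle and 100% = reference inhibitor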
# Target sequence (P9WQA3 whole entry, looked up): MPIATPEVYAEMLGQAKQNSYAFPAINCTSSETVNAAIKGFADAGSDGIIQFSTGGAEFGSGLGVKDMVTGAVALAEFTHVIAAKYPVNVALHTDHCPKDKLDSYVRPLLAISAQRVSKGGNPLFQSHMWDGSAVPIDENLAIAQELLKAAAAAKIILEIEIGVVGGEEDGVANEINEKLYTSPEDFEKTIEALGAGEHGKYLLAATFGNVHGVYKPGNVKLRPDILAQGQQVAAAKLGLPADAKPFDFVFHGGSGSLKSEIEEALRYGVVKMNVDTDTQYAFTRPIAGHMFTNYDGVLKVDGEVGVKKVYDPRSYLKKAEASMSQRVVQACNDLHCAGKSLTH
# GDH-TPI counter = inhibits GDH-TPI coupling enzymes, artifact for Mtb FBA screen. inhibition, % at 4.8 µM. 1.2% of 360,000 active. GDH-TPI coupled enzyme counterscreen, NADH absorbance. AID 588335; in the data active means inhibition above about 30%;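 further: 0% = DMSO wells and 100% = wells lacking the enzyme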
# PrPC TRFRET = inhibitors of human cell surface prion protein PrPC; TR-FRET read-out; inhibition, % at 13.8 µM; P04156; 0.43% of 370,000 active; in the data active means inhibition above about 24%; further: 0% = median of the test wells and 100% = reference compound wells
# Vc quorum ag-1 = quorum light induction in luxS cqsA deficient V. cholerae; V. cholerae BH1578 lux reporter, luminescence, 6 h; activation, % at 18.7 µM; 0.16% of 350,000 active; in the data active means activation mostly above about 9.7%, no sharp cut-off
# Vc quorum ag-2 = induces V. cholerae light production without autoinducers; V. cholerae BH1578 lux reporter, luminescence, 6 h; activation, % at 50 µM; 620 tested, under 10 active; shares compounds with Vc quorum ag-1; call rule not given here
# * hit, by the source's call; i = inactive; / = no result shown; + = active, no number.
SMILES,3CLpro inhibitor,FBA Mtb inh,GDH-TPI counter,PrPC TRFRET,Vc quorum ag-1,Vc quorum ag-2
CCOC(=O)CNC1CC(=O)N(c2ccc(Br)cc2)C1=O (stereo unspecified),0,0,2,5,i,/
CCOC(=O)Cc1c(C)nc2c(-c3ccccc3)c(C)[nH]n2c1=O,-5,23,9,2,-2,/
CCOC(=O)c1ccccc1NC(=O)COC(=O)C1=COCCO1,4,4,4,0,12,-1
C[C@H](CO)N1C[C@H](C)[C@@H](CN(C)S(=O)(=O)c2ccccc2)Oc2c(NC(=O)Nc3ccc4c(c3)OCO4)cccc2C1=O,/,3,11,12,109*,11
NS(=O)(=O)c1ccc(NC(=S)NC(=O)c2ccc(Br)o2)cc1,-6,0,6,-1,0,/
Cc1ccc(Cn2c(SCC(C)C)nc3c2c(=O)[nH]c(=O)n3C)cc1,7,0,3,-2,25*,2
CC1(c2ccc(Cl)cc2)NC(=O)N(CC(=O)NCCC2=CCCCC2)C1=O (stereo unspecified),/,1,-7,7,-5,/
Cc1cccc(N(CC(N)=O)C2SC(=O)N(c3ccccc3)C2=O)c1 (stereo unspecified),0,-11,-8,-3,25*,10
NC(=O)CSc1nnc(SCc2ccc(F)cc2)s1,-1,-1,-3,4,i,/
CSc1cccc(NC(=S)Nc2cc(C)ccc2C)c1,6,-1,5,2,i,/
CN(CCCOC(=O)c1cc2ccccc2o1)C1CN(Cc2cn(Cc3ccccc3Cl)nn2)S(=O)(=O)C1 (stereo unspecified),/,/,/,12,/,/
NC(Cc1ccc(F)cc1)c1csc(Nc2nccc(C(F)(F)F)n2)n1 (stereo unspecified),/,-1,-4,-7,4,/
CCOc1ccc2c(=O)c(Oc3ccccc3)c(C)oc2c1,1,3,10,17,-1,/
COc1ccc(C2C(C#N)=C(N)Oc3cccc(O)c32)cc1 (stereo unspecified),6,1,11,-3,-2,/
FC(F)Oc1ccccc1NC(=S)NCc1ccco1,2,-1,-1,-3,12,0
CC(C)C[C@H]1CNC(=S)N1C[C@H]1CCCN1C[C@H](Cc1ccc(O)cc1)N1C[C@H](Cc2ccccc2)N(CC2CCCCCC2)C1=S,/,4,/,7,/,/
C[C@H](NC(=O)c1ccco1)C(=O)Nc1ccc(S(=O)(=O)N2CCCC2)cc1,1,-7,15,-2,14,18
CCc1nc(-c2ccc(OC)c(OC)c2)cc2cc(OC)c(OC)cc12,-2,2,-1,-2,0,/
CC(=O)Nc1nc2ccccc2n1CCN1CCOCC1,4,0,-6,0,i,/
COc1ccc(NC(=O)CSc2ncccn2)cc1S(=O)(=O)N1CCCCC1,/,4,8,-4,-1,/
Cc1ccc(C2(C)NC(=O)N(CC(=O)NCCC3=CCCCC3)C2=O)cc1 (stereo unspecified),1,6,8,4,228*,0
CN(C)S(=O)(=O)c1cccc(NC(=O)COC(=O)c2ccc(Br)o2)c1,-6,6,17,4,14,0
C=C(C)COc1ccc(-c2ncncc2Oc2ccc(OC)cc2)c(O)c1,-8,-7,3,6,25*,0
COc1ccc(OCc2nnc3n2N=C(c2ccc(OC)cc2)CS3)cc1,-4,4,1,13,27,3
COc1ccccc1N1C(=O)S/C(=C\c2cc(C)n(C)c2C)C1=O,-2,-4,10,-11,0,/
SMILES,3CLpro inhibitor,FBA Mtb inh,GDH-TPI counter,PrPC TRFRET,Vc quorum ag-1,Vc quorum ag-2
Cc1onc(-c2ccccc2)c1C(=O)n1cccn1,0,5,-6,-6,22*,0
CC(C)(O)C(=O)N=Nc1c(O)[nH]c2ccccc12,2,-1,3,-31,0,/
COc1ccc(C(=O)Nc2nc3ccccc3c(=O)[nH]2)cc1,1,1,15,7,i,/
O=C(O)c1c[nH]c2c([N+](=O)[O-])cccc2c1=O,/,-1,6,-50,i,/
CCCC(=O)OC12CCCN(C1)/C(=C/c1ccc(C#N)cc1)C2 (stereo unspecified),/,/,/,-2,/,/
CCCNC(=O)COC(=O)/C=C/c1ccco1,2,2,14,-7,+,i
CC(=O)c1cccc(NC(=O)COC(=O)Cc2ccc(Cl)cc2)c1,/,-1,-10,1,14,0
CCn1c(SCC(=O)Nc2ccc3c(c2)OCCO3)nnc1-c1ccccn1,1,1,3,1,12,0
CN1C(=O)CCS(=O)(=O)C1c1ccc(Cl)c(Cl)c1 (stereo unspecified),/,-2,6,8,-1,/
CC1(C)Nc2ccc(O)cc2-c2c1ssc2=S,1,-4,3,-12,25,0

# Source: PubChem
